# Laboratory results reported in PubChem BioAssay (Tox21).
# Records with an inconclusive call do not appear. Unmarked numbers belong to inactive results. Active and inactive are the calls of the source. Calls come from the whole dose curve.
# Assay: qHTS assay to identify small molecule agonists or antagonists of the thyroid stimulating hormone receptor (TSHR) signaling pathway - wild type cell line counter screen (AID 1259384)
# Conditions: HEK293 wild type, cAMP HTRF counter-screen, hits give high values; series mostly up to 92.4 µM; cAMP activity change: at the top concentration
# Text: U.S. Tox21 Program National Center for Advancing Translational Sciences [NCATS] NIH Chemical Genomics Center [NCGC] U.S. Environmental Protection Agency [EPA] National Institutes of Environmental Health Sciences [NIEHS] National Toxicology Program [NTP] U.S. Food and Drug Administration [FDA] Tox21 Assay Overview: TSHR is the receptor for thyrotropin (thyroid stimulating hormone or TSH), a member of the glycoprotein hormone family. TSH is released by the anterior pituitary gland and is the main regulator of thyroid gland growth and development. Upon binding circulating thyrotropin, a G-protein signal cascade activates adenylyl cyclase and […] cAMP concentration is increased. cAMP is a key second messenger involved extensively in cellular signal transduction pathways associated with the majority of G-protein coupled receptors (GPCRs). The activation of these GPCRs by neurotransmitters, lipids, nucleotides, peptides and hormones results in the activation or the inhibition of plasma membrane-bound adenylate cyclase through heterotrimeric G-proteins. A cell-based TSHR-Hek293 assay can be used to identify TSHR agonists. To eliminate the false positive compounds identified from screening a cell-based TSHR-Hek293 cell line, cAMP assay in a wild type Hek293 cells was used as a counter screening.
# Tox21 Assay Protocol Summary: Hek293 cells (wild type) were dispensed at 800 cells/4 uL/well in 1536-well white plates using a Multidrop dispenser. After the assay plates were incubated at a 37 C/5% CO2 incubator for 18 hrs, 23 nL of compounds dissolved in DMSO, positive controls or DMSO only was transferred to the assay plate by a pin tool, followed by 1 ul medium containing Ro20-1724. After 30 min of incubation at room temperature, 2.5 ul/well of cAMP-d2 and 2.5 ul/well of anti-cAMP-cryptate were added respectively into the assay plates using a Flying Reagent Dispenser. The plates were incubated at room temperature for 1 hr. The fluorescence intensity in the plates was measured using an Envision plate reader. Each test compound was measured at 15 concentrations and in triplicates.
# % is set by controls: 0 for no effect and ±100 for the full control effect.
Compound,cAMP activity change,outcome
CCOC(=O)CC(C)=O,-1.92%,–
CN1CC(=O)NC1=N,-2.29% [at 42.5 µM],–
CCCCCCCCCCCC,-0.632%,–
CCCCCCCCCCCCCC=O,0.631% [at 8.39 µM],–
NS(=O)(=O)c1cc(C(=O)O)cc(N2CCCC2)c1Oc1ccccc1,1.42% [at 42.5 µM],–
O=C[C@H](O)[C@@H](O)[C@H](O)[C@H](O)CO,4.55%,–
Cc1sccc1Br,-6.66% [at 42.5 µM],–
CN(C)CCCN1c2ccccc2CCc2ccc(Cl)cc21,–,inactive
Nc1ccccc1S(=O)(=O)O,-6.08%,–
CCCCCSCCCCC,1.46%,–
CC(C)(O)C#CC(C)(C)O,-3.82%,–
NC(=O)c1ccc(N)cc1,6.42%,–
C[C@@H]1CCN(C(=O)[C@H](CCCN=C(N)N)NS(=O)(=O)c2cccc3c2NC[C@H](C)C3)[C@@H](C(=O)O)C1,-2.08% [at 42.5 µM],–
CN1C(=O)N(C)C(O)C1O (stereo not given),0.99%,–
O=C(O)Cc1ccc(CCNS(=O)(=O)c2ccc(Cl)cc2)cc1,1.58% [at 42.5 µM],–
CC(C)(C)NCCNC(C)(C)C,-2.37%,–
COC(=O)c1c(Cl)c(Cl)c(C(=O)OC)c(Cl)c1Cl,–,inactive
N=C(N)c1ccc(OCCCOc2ccc(C(=N)N)cc2)cc1,1.61% [at 42.5 µM],–
NCCCNCCSP(=O)(O)O,-0.261% [at 8.39 µM],–
CCCCC/C=C\CCC=O,-0.0045%,–

Compound,cAMP activity change,outcome
CCN(CC)CCNC(=O)c1cc(S(C)(=O)=O)ccc1OC,2.35% [at 42.5 µM],–
C=CCOCC(CC)(CO)COCC=C,-0.0942%,–
C=C1CC[C@H]2C[C@@H]1C2(C)C,5.91%,–
O=C(O)CCCl,2.84%,–
CC(NC(CCc1ccccc1)C(=O)O)C(=O)N1C(=O)N(C)CC1C(=O)O (stereo not given),-0.171% [at 42.5 µM],–
C1CN(CCOCCN2CCOCC2)CCO1,-4.98%,–
CCC=O,1.85%,–
Cc1ccc(Cl)cc1Cl,-1.94%,–
COC(=O)[C@@H](N)Cc1ccc(O)c(O)c1,0.958% [at 42.5 µM],–
COC(=O)C1=C(C)NC(C)=C(C(=O)OC)C1c1ccccc1[N+](=O)[O-],–,inactive
CCOC(=O)[C@H](CCc1ccccc1)N[C@@H](C)C(=O)N1[C@H](C(=O)O)C[C@@H]2CCC[C@@H]21,7.75% [at 42.5 µM],–
C=COCC1CCC(CO)CC1 (stereo not given),2.01%,–
c1cnc(N2CCN(Cc3ccc4c(c3)OCO4)CC2)nc1,5.96% [at 42.5 µM],–
N[C@@H](C(=O)N[C@@H]1C(=O)N2C(C(=O)O)=C(Cl)CS[C@H]12)c1ccccc1,-1.5% [at 8.39 µM],–
c1ccc([C@H]2CN3CCSC3=N2)cc1,0.325% [at 42.5 µM],–
Brc1c(NC2=NCCN2)ccc2nccnc12,0.678% [at 42.5 µM],–
CCCCCCCCS(=O)(=O)Cl,-0.431%,–
CC1=CC(C)C(C=O)CC1 (stereo not given),-4.97%,–
COC(=O)CC(C)=O,-2.62%,–
CN(C)CCCSc1ccccc1NC(=O)/C=C/c1ccccc1,7.77% [at 42.5 µM],–
